Results filed as inconclusive are left out. Active and inactive are the calls of the source. Calls come from the whole dose curve; as a rule, active = well fitted cell-killing curve with a large enough effect; inconclusive = small, poorly fitted or top-dose-only effect, or effect the other way; inactive = flat fitted curve, though single readings scatter. Where a SMILES comes first, the peptide text is derived from it. The star is where a group is joined. Hexanoyl = CCCCCC(=O)*
What was measured:
Assay in all cases: Primary qHTS to identify gynecologic anti-cancer compounds using libraries of approved drugs and bioactive compounds (AID 1345084); note: nearly all actives have a fitted effect of over 55% in size
Settings in all cases: Gynecologic cancer cell panel viability, ATPlite luminescence, 48 h; series mostly up to 57.5 µM
OV90 = system: OV90
Method in brief: (§1)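 Cells, 1,000 per well, were allowed to settle for 16 h at 37 C before compound addition. Five concentrations were tested for 48 h, and viability was read by ATPlite luminescence after 15 min at room temperature.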

PA-1 = system: PA-1
Method in brief: as §1

Tov-21-G = system: Tov-21-G
Method in brief: as §1

Tov112D = system: Tov112D
Method in brief: as §1

SKOV3 = system: SKOV3
Method in brief: as §1
% is set by controls: 0 for no effect and ±100 for the full control effect.

COc1ccc([C@H]2OC[C@H]3[C@@H]2CO[C@@H]3c2ccc(O[C@@H]3O[C@H](CO)C(O)[C@H](O)[C@H]3O)c(OC)c2)cc1OC (stereo partly drawn)
inactive: Potency (OV90) | Potency (PA-1) | Potency (Tov-21-G) | Potency (Tov112D)

CC(C)CC[C@@H](O)[C@](C)(O)[C@H]1CC[C@@]2(O)C3=CC(=O)[C@@H]4C[C@@H](O)[C@@H](O)C[C@]4(C)[C@H]3CC[C@]12C
inactive: Potency (OV90) | Potency (PA-1) | Potency (Tov-21-G) | Potency (Tov112D)

COc1ccccc1N1CCN(CCCCNC(=O)c2ccc(-c3cscn3)cc2)CC1
inactive: Potency (OV90) | Potency (PA-1) | Potency (Tov-21-G) | Potency (Tov112D)

CC(O)C1NC(=O)C2CCCN2C1=O (stereo not drawn)
inactive: Potency (OV90) | Potency (PA-1) | Potency (Tov-21-G) | Potency (Tov112D)

C/C=C/C=C/C=C/C(=O)OC1C=C2C(O)OC(=O)[C@]2(O)[C@@]2(C)CCCC(C)(C)[C@H]12 (stereo partly drawn)
inactive: Potency (OV90) | Potency (PA-1) | Potency (Tov-21-G) | Potency (Tov112D)

O=C(/C=C/c1ccccc1)OC[C@H]1O[C@@H](OC(=O)c2cc(O)c(O)c(O)c2)[C@H](O)[C@@H](O)[C@@H]1O
inactive: Potency (OV90) | Potency (PA-1) | Potency (Tov-21-G) | Potency (Tov112D)

CCCCCC(=O)N1CCC[C@H]1C(=O)N[C@@H](Cc1ccc(O)cc1)C(=O)OC (Hexanoyl-Pro-Tyr-OMe)
inactive: Potency (OV90) | Potency (PA-1) | Potency (Tov-21-G) | Potency (Tov112D)

CC(C)c1ccc2c(c1)C(O)CC1C(C)(CO)CCCC21C (stereo not drawn)
inactive: Potency (OV90) | Potency (PA-1) | Potency (Tov-21-G) | Potency (Tov112D)

CC(C)/C=C1/NC(=O)C(C(C)C)n2c1nc1c(O)cccc1c2=O (stereo not drawn)
inactive: Potency (OV90) | Potency (PA-1) | Potency (Tov-21-G) | Potency (Tov112D)

OCC1OC(Oc2cc(O)cc(/C=C/c3ccc(OC4OC(CO)C(O)C(O)C4O)cc3O)c2)C(O)C(O)C1O (stereo not drawn)
inactive: Potency (OV90) | Potency (PA-1) | Potency (Tov-21-G) | Potency (Tov112D)

C[C@@H]1O[C@@H](O[C@@H]2\C=C/C=C\C=C/C=C\C[C@H](C)OC(=O)/C=C\[C@H]3O[C@@H]3C[C@H](O)C[C@]3(O)C[C@@H](O)[C@@H](C(=O)O)[C@H](C2)O3)[C@H](O)[C@H](N)[C@@H]1O
inactive: Potency (OV90) | Potency (PA-1) | Potency (Tov-21-G) | Potency (Tov112D)

C=CC(C)(CC/C=C(\C)C(=O)OC)OC1OC(COC(=O)CC(C)(O)CC(=O)O)C(O)C(O)C1O (stereo not drawn)
inactive: Potency (OV90) | Potency (PA-1) | Potency (Tov-21-G) | Potency (Tov112D)

CC1(C)CC[C@]2(C(=O)OC3OC(CO)C(O)C(O)C3O)CC[C@]3(C)C(=CCC4[C@@]5(C)C[C@@H](O)[C@H](OC6OC(C(=O)O)C(O)C(O)C6O)C(C)(C)C5CC[C@]43C)[C@@H]2C1 (stereo partly drawn)
inactive: activity change, negative = cytotoxicity (OV90) 1.98% [at 11.6 µM] | activity change, negative = cytotoxicity (PA-1) 4.09% [at 11.6 µM] | activity change, negative = cytotoxicity (Tov-21-G) 3.24% [at 11.6 µM] | activity change, negative = cytotoxicity (Tov112D) 0.489% [at 11.6 µM]

NC(=O)c1ccc(F)c2c1C[C@@H](N(C1CCC1)C1CCC1)CO2
inactive: Potency (OV90) | Potency (PA-1) | Potency (Tov-21-G) | Potency (Tov112D)

CC1(C)CC[C@]2(C(=O)O)CC[C@]3(C)C(=CCC4[C@@]5(C)CC[C@H](O)C(C)(C)C5CC[C@]43C)C2C1 (stereo partly drawn)
inactive: Potency (OV90) | Potency (SKOV3) | Potency (Tov-21-G) | Potency (Tov112D)

COC(=O)C1=CO[C@@H](O[C@@H]2O[C@H](CO)[C@@H](O)[C@H](O)[C@H]2O)[C@@H]2C(C)CC(=O)[C@]12O (stereo partly drawn)
inactive: Potency (OV90) | Potency (PA-1) | Potency (Tov-21-G) | Potency (Tov112D)

CC(C)=CCC/C(C)=C/CO[C@@H]1O[C@H](CO[C@@H]2O[C@@H](CO)[C@H](O)[C@H]2O)[C@@H](O)[C@H](O)[C@H]1O
inactive: Potency (OV90) | Potency (PA-1) | Potency (Tov-21-G) | Potency (Tov112D)

C=CC1(C)C=C2CC[C@H]3[C@@](C)(C(=O)O)CCC[C@]3(C)C2CC1 (stereo partly drawn)
inactive: Potency (OV90) | Potency (PA-1) | Potency (Tov-21-G) | Potency (Tov112D)

C/C=C(\C)C(=O)OC[C@H]1O[C@@H](O[C@H]2[C@@H](O[C@H]3O[C@H](CO)[C@@H](O)[C@H](O)[C@H]3O[C@@H]3O[C@H](CO)[C@@H](O)[C@H](O)[C@H]3O)O[C@H](COC(=O)/C(C)=C/C)[C@@H](O)[C@@H]2O)[C@H](O)[C@@H](O)[C@@H]1O
inactive: activity change, negative = cytotoxicity (OV90) 4.16% [at 11.6 µM] | activity change, negative = cytotoxicity (PA-1) 4.96% [at 11.6 µM] | activity change, negative = cytotoxicity (Tov-21-G) -10% [at 11.6 µM] | activity change, negative = cytotoxicity (Tov112D) -8.88% [at 11.6 µM]

CCCCC(=O)N1c2ccccc2NC2=C(C(=O)CCC2)C1c1ccccc1Cl (stereo not drawn)
inactive: Potency (OV90) | Potency (PA-1) | Potency (Tov-21-G) | Potency (Tov112D)

C=CC(C)(O)CCC1C(C)(O)CCC2C(C)(C)CCCC21C (stereo not drawn)
inactive: Potency (OV90) | Potency (PA-1) | Potency (Tov-21-G) | Potency (Tov112D)

CC/C=C\CC1C(CC(=O)O)CCC1OC1OC(CO)C(O)C(O)C1O (stereo not drawn)
inactive: Potency (OV90) | Potency (PA-1) | Potency (Tov-21-G) | Potency (Tov112D)
